Screening results (PubChem)
The entries come from a sample that favours hits as a whole.
GRP78 ERSR act = qHTS for Inducers of the Endoplasmic Reticulum Stress Response (ERSR) in Human Glioma: qHTS; U87-MG GRP78 promoter luciferase reporter, 16 h; Potency, µM, for inactives: at the top dose activation, actives largely listed as activators; 420,000 tested, 0.02% active; note: series mostly up to about 76 µM; % of control where 0% means no effect; nearly all actives have a fitted effect of over 35% in size
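Stably transfected U87-MG glioma cells carrying a GRP78-based luciferase sensor; 16 h compound incubation. Luminescence end-point read 10 min after Bright-Glo addition at room temperature.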
ALOX12 inh = Primary qHTS assay for inhibitors of human arachidonate 12S-lipoxygenase (ALOX12): Round 2; Polyunsaturated fatty acid lipoxygenase ALOX12 (Homo sapiens), P18054; purified 12hLO, xylenol orange hydroperoxide absorbance; Potency, µM (doses to about 108 µM), without a hit: at the top dose activity change, negative = inhibition, usual class: inhibitors; 580,000 tested, 1.1% active; note: % is set by controls: 0 for no effect and ±100 for the full control effect
Target sequence (P18054 whole entry, looked up): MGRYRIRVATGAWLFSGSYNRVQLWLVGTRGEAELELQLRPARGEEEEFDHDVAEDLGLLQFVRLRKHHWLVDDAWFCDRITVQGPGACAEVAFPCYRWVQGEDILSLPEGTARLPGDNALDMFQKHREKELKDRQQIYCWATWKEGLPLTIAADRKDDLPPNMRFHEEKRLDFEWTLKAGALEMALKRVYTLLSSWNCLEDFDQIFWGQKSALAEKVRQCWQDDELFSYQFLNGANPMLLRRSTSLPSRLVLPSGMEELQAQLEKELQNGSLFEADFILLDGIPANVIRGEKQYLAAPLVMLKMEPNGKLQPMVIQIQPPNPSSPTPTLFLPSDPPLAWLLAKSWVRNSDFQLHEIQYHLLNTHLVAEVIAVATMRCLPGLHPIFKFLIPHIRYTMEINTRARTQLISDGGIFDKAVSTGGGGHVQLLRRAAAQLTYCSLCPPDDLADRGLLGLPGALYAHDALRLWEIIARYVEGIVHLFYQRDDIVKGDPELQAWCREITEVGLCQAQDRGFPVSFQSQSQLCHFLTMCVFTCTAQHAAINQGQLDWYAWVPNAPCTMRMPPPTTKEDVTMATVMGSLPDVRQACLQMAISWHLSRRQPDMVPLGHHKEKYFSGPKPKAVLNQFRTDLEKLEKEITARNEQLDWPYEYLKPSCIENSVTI
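Purified human 12hLO at 150 nM in 25 mM Hepes, 0.01% Triton X-100, pH 7.0, preincubated 15 min at room temperature with compound. Reaction started with 40 uM arachidonic acid, 30 min at room temperature. Hydroperoxide measured by Fe-xylenol orange, 573/405 nm absorbance ratio.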
VDR inhibitor = Inhibitors of the vitamin D receptor (VDR): qHTS. Potency, µM, without a hit: max response, negative = inhibition, most hits filed as inhibitors. 400,000 tested, 0.93% active. Vitamin D3 receptor (Homo sapiens), P11473. VDR-SRC2-3 peptide fluorescence polarization, 2 h; note: % is set by controls: 0 for no effect and ±100 for the full control effect
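VDR–SRC2-3 interaction, FP format. Cmpds 23 nl via pintool, brief spin, 2 h ambient incubation.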
G9a inh = qHTS Assay for Inhibitors of Histone Lysine Methyltransferase G9a; Histone-lysine N-methyltransferase EHMT2 (Homo sapiens), Q96KQ7; G9a H3K9 monomethylation, AlphaScreen, 2 h; Potency, µM (doses to about 102 µM), inactives show top-dose activity, negative = inhibition, hits mostly inhibitors; 350,000 tested, 8.8% active; AID 504332, 2011; note: % is set by controls: 0 for no effect and ±100 for the full control effect; nearly all actives have a fitted effect of over 75% in size
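Compounds were preincubated with 20 nM G9a for 15 min, after which biotinylated H3K9 peptide (500 nM) and SAM (20 uM) started a 2 h room-temperature reaction. Monomethylated product was quantified by antibody-based AlphaScreen chemiluminescence.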
Sfp inh = qHTS Assay for Inhibitors of Bacillus subtilis Sfp phosphopantetheinyl transferase (PPTase); 4'-phosphopantetheinyl transferase ffp (Bacillus subtilis), Q9F4F7; Biochemical Sfp PPTase activity, qHTS; 310,000 tested, 3.5% active; Potency, µM, for inactives: largest response in the series, negative = inhibition, most hits filed as inhibitors;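 note: the enzyme is Sfp with the accession as filed and its product quenches rhodamine fluorescence; 0% = enzyme reaction without inhibitor and -100% = no enzyme wells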
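Fluorescence-quenching assay: 15 nM Sfp-PPTase preincubated 15 min at room temperature with compound, then 5 uM rhodamine-CoA and 12.5 uM BHQ-2-labelled YbbR peptide added. Fluorescence (ex 525/em 598 nm) read at start and after 30 min; difference gives rate.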
Starred values were filed as active, the others as inactive; [ ] = remark or other dose. Calls come from the whole dose curve; as a rule, active = well fitted curve in the direction sought with a large enough effect; inconclusive = small, poorly fitted or top-dose-only effect, or another doubt; inactive = no such curve, though single readings can be large; an effect the other way counts as inactive or inconclusive. Potency is the fitted concentration of half-maximal effect.

How did CN(Cc1ccc(Cl)cc1)C(=O)c1ccc(Cl)c(S(=O)(=O)NC2CC2)c1 do in these assays?
ALOX12 inh: -6%

What do the screens show for `CC(=O)N1CCN(C(=O)CCCNC(=O)c2ccc(Cl)cc2)CC1`?
GRP78 ERSR act: -1%; ALOX12 inh: 4%; VDR inhibitor: 4%

How did COc1ccc(NC(=O)CN(C)C(=O)CCCc2c[nH]c3ccccc23)cc1 do in these assays?
GRP78 ERSR act: 0%; ALOX12 inh: 1%; VDR inhibitor: -10%; G9a inh: 45µM*

What do the screens show for `CCCn1cnc2cc(NCc3cccs3)ccc21`?
GRP78 ERSR act: 8%; ALOX12 inh: 0%; VDR inhibitor: 11%; G9a inh: 18µM*; Sfp inh: 3%

Results for Cc1c([N+](=O)[O-])cc(C(=O)Oc2ccc(Br)cc2C(=S)N2CCCCC2)cc1[N+](=O)[O-] ?
GRP78 ERSR act: -5%; ALOX12 inh: -3%; VDR inhibitor: -11%; G9a inh: 8.9µM*; Sfp inh: 2%

Results for CC(C)CC(=O)NC1CCN(c2cnn(Cc3ccccc3)c(=O)c2)CC1 ?
ALOX12 inh: 9%

How did COc1ccc(N=C(C)C2C(=O)c3ccccc3C2=O)cc1 do in these assays?
GRP78 ERSR act: -9%

What do the screens show for `C=CCn1cccc(C(=O)Nc2ccc(Cl)cc2)c1=O`?
GRP78 ERSR act: 4%; ALOX12 inh: 4%; VDR inhibitor: 21%; G9a inh: 10%; Sfp inh: 6%

Results for CC(C)CCN(CCC(C)C)C(CO)(CO)CO ?
GRP78 ERSR act: -4%; ALOX12 inh: inconclusive; VDR inhibitor: 11%; G9a inh: 3.2µM*; Sfp inh: inconclusive

What do the screens show for `Cc1nc2cc(F)ccc2cc1C(=O)N1CCN(S(=O)(=O)c2ccc(C#N)cc2)CC1`?
ALOX12 inh: 0%

What do the screens show for `O=C(NC(=S)Nc1ccc(CN2CCCCC2)cc1)c1cccc(OCc2ccccc2)c1`?
GRP78 ERSR act: 2%; ALOX12 inh: 32µM*; VDR inhibitor: -24%; G9a inh: inconclusive; Sfp inh: 79µM*

What do the screens show for `Cc1ccccc1OCc1ccc(-c2nc(C#N)c(N3CCC(C(N)=O)CC3)o2)o1`?
GRP78 ERSR act: -3%; ALOX12 inh: inconclusive; VDR inhibitor: 3%; G9a inh: 10µM*

What do the screens show for `C=CCOc1cccc(C2C(C(=O)c3ccco3)=C(O)C(=O)N2Cc2ccco2)c1` (configuration not stated)?
GRP78 ERSR act: 0%; ALOX12 inh: 45µM*; VDR inhibitor: -24%; G9a inh: 45µM*; Sfp inh: inconclusive

What do the screens show for `O=C(CSc1nc(-c2ccccc2)nc2ccccc12)Nc1cccc(C(=O)O)c1`?
GRP78 ERSR act: -1%; ALOX12 inh: -1%; VDR inhibitor: 7%; G9a inh: -29%; Sfp inh: 6%

What do the screens show for `CC1CCc2c(sc(NC(=O)c3nc4ncccn4n3)c2C#N)C1` (configuration not stated)?
GRP78 ERSR act: 1%; ALOX12 inh: inconclusive; VDR inhibitor: inconclusive; G9a inh: 3.2µM*; Sfp inh: 22µM*

Results for CC(=O)N1CCN(Cc2nc3cc(NC(=O)c4cccs4)ccc3n2C)CC1 ?
GRP78 ERSR act: -1%; ALOX12 inh: -5%; VDR inhibitor: -7%; G9a inh: 59%; Sfp inh: 10%

How did N#Cc1ccc(CN2CCN(c3oc(C4CC4)nc3C#N)CC2)cc1 do in these assays?
ALOX12 inh: 5%

Results for CCOC(=O)c1c(NC(=O)c2c(C(=O)O)cccc2[N+](=O)[O-])sc2c1CCCC2 ?
GRP78 ERSR act: -3%; ALOX12 inh: 0%; VDR inhibitor: inconclusive; G9a inh: 8.9µM*; Sfp inh: 18µM*

What do the screens show for `COc1cccc(/C=N/NC(=S)NCc2ccco2)c1OC`?
GRP78 ERSR act: -7%; ALOX12 inh: inconclusive; VDR inhibitor: 12%; G9a inh: 21%[59 µM]; Sfp inh: 3%

What do the screens show for `COc1ccc(C(=O)Nc2ccc(C(=O)Nc3cccnc3)cc2)cc1`?
GRP78 ERSR act: 0%; ALOX12 inh: 5%; VDR inhibitor: -23%; G9a inh: 50µM*; Sfp inh: 6%

Results for CCCOc1ccc(C(=O)NNC(=S)NC(C)=O)cc1 ?
GRP78 ERSR act: 3%; ALOX12 inh: -3%; VDR inhibitor: inconclusive; G9a inh: inconclusive; Sfp inh: inconclusive

Results for COc1ccc(-c2cc(C[C@H]3CNCC[C@H]3CC(=O)N3CCN(c4ccccc4OC)CC3)no2)cc1 ?
ALOX12 inh: 28µM*

How did COc1cccc(NC(=O)CN(C)C(C)C(=O)NC(C)c2ccc(Cl)cc2Cl)c1 (configuration not stated) do in these assays?
GRP78 ERSR act: -1%; ALOX12 inh: -27%; VDR inhibitor: -15%; G9a inh: 28µM*

How did O=C(COC(=O)Cc1ccc(F)cc1)NCc1ccc(Cl)cc1 do in these assays?
ALOX12 inh: -2%

What do the screens show for `CCCCN(C(=O)c1cccnc1OCC)c1c(N)n(Cc2ccccc2)c(=O)[nH]c1=O`?
ALOX12 inh: 8%

Results for CC(C)=CCOc1ccc(/C=C/C(=O)c2ccc(OCC=C(C)C)cc2OCC(=O)O)cc1 ?
GRP78 ERSR act: -3%; ALOX12 inh: -23%[22.9 µM]; VDR inhibitor: 10µM*; G9a inh: -2%[59 µM]; Sfp inh: inconclusive

How did O=S(=O)(Nc1cccnc1)c1cccc(Cl)c1 do in these assays?
GRP78 ERSR act: -4%; ALOX12 inh: 1%; VDR inhibitor: -9%; G9a inh: -51%[59 µM]; Sfp inh: 17%

How did Cc1oc(-c2nc(C#N)c(NCc3cccnc3)o2)cc1S(=O)(=O)N1CCCC1 do in these assays?
ALOX12 inh: -2%

How did O=C(CNCc1ccc(Cl)cc1)NCc1ccco1 do in these assays?
GRP78 ERSR act: -2%; ALOX12 inh: -27%; VDR inhibitor: -10%; G9a inh: 5.6µM*; Sfp inh: -16%

Results for Cc1ccc(Cc2c(-c3ccc(C)cc3)nc3ccc(Cl)cn23)cc1 ?
GRP78 ERSR act: 2%; ALOX12 inh: inconclusive

How did Brc1ccc(CNc2nc3ccccc3n2CCN2CCCCC2)cc1 do in these assays?
GRP78 ERSR act: -5%; ALOX12 inh: -11%; VDR inhibitor: -7%; G9a inh: 45µM*; Sfp inh: 6%

Results for Nc1ncnc(Nc2ccc(Cl)c(Cl)c2)c1[N+](=O)[O-] ?
ALOX12 inh: 33%

What do the screens show for `c1ccc(NC2=Nc3cccc4cccc2c34)cc1`?
GRP78 ERSR act: 4%; ALOX12 inh: -9%; VDR inhibitor: -10%; G9a inh: 25µM*; Sfp inh: 2%
